Assay outcomes deposited in PubChem BioAssay by National Center for Advancing Translational Sciences (NCATS).
This is a sample that favours compounds with a hit; in the whole collection about 7.9% have one here.
HT1080 IDH1KD tx: qHTS for induction of synthetic lethality in tumor cells producing 2HG: qHTS for the HT-1080-IDH1KD cell line; HT-1080 IDH1 knockdown viability, ATP luminescence, 48 h; Potency, µM (titrated, usually from 46.1 µM), for inactives: at the highest dose activity, negative = toxicity, hits mostly cytotoxic; 2% of 360,000 active;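 note: 0% = DMSO wells and -100% = cell-free medium wells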
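% activity derives from luminescence (CellTiter-Glo), normalised to DMSO and no-cell wells. HT-1080-IDH1KD cells, 750/well, had 48 h compound exposure at 37 °C.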
MCF10A rereplic: A quantitative high throughput screen for small molecules that induce DNA re-replication in MCF 10a normal breast cells | MCF 10A DNA re-replication, Hoechst nuclear intensity, 48 h | 2.9% of 350,000 active | Potency, µM (titrated, usually from 46.1 µM), for inactives: top-dose activity, positive = re-replication, usual class: activators | AID 624296, 2012; note: % of control where 0% means no effect; nearly all actives have a fitted effect of over 50% in size
SW480 rereplic: A quantitative high throughput screen for small molecules that induce DNA re-replication in SW480 colon adenocarcinoma cells; SW480 DNA re-replication, Hoechst DNA content imaging, 48 h; Potency, µM (top dose mostly 46.1 µM), for the others: top-dose re-replication activation, most hits filed as activators; 1.8% of 340,000 active; AID 624297, 2012; note: % of control where 0% means no effect; nearly all actives have a fitted effect of over 55% in size
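First, 250 cells per well were seeded. Next, compound or vehicle (23 nL) was pinned in, plates sat 48 hr at 37 C. Finally Hoechst was added for 40 min before fluorescence scanning.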
HT1080NT lethal: qHTS for induction of synthetic lethality in tumor cells producing 2HG: qHTS for the HT-1080-NT fibrosarcoma cell line; HT-1080-NT fibrosarcoma viability, CellTiter-Glo ATP luminescence, 48 h; Potency, µM (top dose mostly 46.1 µM), inactives show at the top dose activity, negative = less viability, usual class: cytotoxic; 1.6% of 360,000 active; AID 686970, 2013;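 note: NT is the 2HG producing partner of a matched IDH1 knockdown line; 0% = DMSO-treated cells and -100% = media-only wells without cells; nearly all actives have a fitted effect of over 55% in size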
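Fibrosarcoma NT cells, 750 per well in 5% FBS RPMI, were exposed to compound for 48 hours. Viability: CellTiter-Glo luminescence.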
KB-3-1 cytotox: qHTS assay for MDR1-selective chemotherapeutics: Primary screen using the parental adenocarcinoma cell KB-3-1. 1.4% of 400,000 active. Potency, µM (titrated, usually from 46.1 µM), hits mostly cytotoxic. KB-3-1 viability, CellTiter-Glo ATP luminescence, 72 h; note: % is set by controls: 0 for no effect and ±100 for the full control effect; nearly all actives have a fitted effect of over 60% in size
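KB-3-1 parental drug-naive adenocarcinoma cells in DMEM/10% FBS, incubated 72 h at 37 C with pin-transferred compounds across a concentration series. Viability by CellTiter-Glo luminescence; concentration-response curves fitted after normalization.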
KB-V1 MDR tox: qHTS assay for MDR1-selective chemotherapeutics: Primary screen using the drug-selected MDR subline cells KB-V1; KB-V1 MDR cells viability, CellTiter-Glo, 72 h; AID 1347076, 2019; 3.4% of 400,000 active; Potency, µM (top dose mostly 46.1 µM), hits mostly cytotoxic; note: % is set by controls: 0 for no effect and ±100 for the full control effect; nearly all actives have a fitted effect of over 60% in size
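In this primary screen, KB-V1 cells overexpressing P-gp are incubated with library compounds (lowest to highest concentration) for 72 h at 37 degrees C before a luminescent ATP viability read.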
* = called active by the depositor; [ ] = dose if it differs, or a comment. Calls come from the whole dose curve; as a rule, active = well fitted curve in the direction sought with a large enough effect; inconclusive = small, poorly fitted or top-dose-only effect, or another doubt; inactive = no such curve, though single readings can be large; an effect the other way counts as inactive or inconclusive. Potency is the fitted concentration of half-maximal effect.

Results for Cn1c(=O)c2c(nc(Cl)n2Cc2ccc(Cl)c(Cl)c2)n(C)c1=O ?
HT1080 IDH1KD tx: -8%; MCF10A rereplic: 0%; SW480 rereplic: -7%; HT1080NT lethal: -5%; KB-3-1 cytotox: inconclusive; KB-V1 MDR tox: 16µM*

How did C=CCN=C1CCCc2c1[nH]c1ccc(C)cc21 do in these assays?
HT1080 IDH1KD tx: 5%; MCF10A rereplic: -10%; SW480 rereplic: 0%; HT1080NT lethal: 14%; KB-3-1 cytotox: 6.5µM*; KB-V1 MDR tox: 3.3µM*

What do the screens show for `Cc1ccc(S(=O)(=O)N2CC3(C)CN(S(=O)(=O)c4ccc(C)cc4)CC(C)(C2)C3=O)cc1`?
HT1080 IDH1KD tx: -25%; MCF10A rereplic: 6%; SW480 rereplic: 7%; HT1080NT lethal: -10%; KB-3-1 cytotox: inactive; KB-V1 MDR tox: 0.73µM*

What do the screens show for `COC(CN1CCc2c(C)nc3c(C#N)cnn3c21)OC`?
HT1080 IDH1KD tx: -2%; MCF10A rereplic: 11%; SW480 rereplic: 6%; HT1080NT lethal: 1%; KB-3-1 cytotox: inactive; KB-V1 MDR tox: inactive

What do the screens show for `N#CC1C=Cc2c(ccc3ccccc23)N1C(=O)c1ccccc1` (centres undefined)?
HT1080 IDH1KD tx: inconclusive; MCF10A rereplic: 1.5µM*; SW480 rereplic: 3.7µM*; HT1080NT lethal: 1.8µM*; KB-3-1 cytotox: 0.46µM*; KB-V1 MDR tox: inactive

What do the screens show for `c1ccc2c(Nc3ccc(N4CCOCC4)cc3)nc(N3CCOCC3)nc2c1`?
HT1080 IDH1KD tx: inconclusive; MCF10A rereplic: inconclusive; SW480 rereplic: inconclusive; HT1080NT lethal: inconclusive; KB-3-1 cytotox: inactive; KB-V1 MDR tox: inconclusive

What do the screens show for `c1ccc(COc2ncnc3c2ncn3CCCN2CCN(c3ncccn3)CC2)cc1`?
HT1080 IDH1KD tx: 3%; HT1080NT lethal: -11%; KB-3-1 cytotox: inactive; KB-V1 MDR tox: inactive

What do the screens show for `CCC(=O)Nc1ccccc1-c1nc2ccccc2n(Cc2cccc(Br)c2)c1=O`?
KB-3-1 cytotox: inactive; KB-V1 MDR tox: inactive

How did Oc1ccccc1N=Cc1c(O)ccc2ccccc12 do in these assays?
HT1080 IDH1KD tx: 18µM*; MCF10A rereplic: inconclusive; SW480 rereplic: 17%; HT1080NT lethal: inconclusive; KB-3-1 cytotox: inactive; KB-V1 MDR tox: inactive

What do the screens show for `CC(C)CCNC(=O)c1c[nH]c2ccc(S(=O)(=O)N3CCOCC3)cc2c1=O`?
HT1080 IDH1KD tx: 5%; MCF10A rereplic: 2%; SW480 rereplic: -16%; HT1080NT lethal: 7%; KB-3-1 cytotox: inactive; KB-V1 MDR tox: inconclusive

What do the screens show for `O=C(Nc1ccccc1)Nc1ncc([N+](=O)[O-])s1`?
HT1080 IDH1KD tx: 9.2µM*; MCF10A rereplic: 4%; SW480 rereplic: inconclusive; HT1080NT lethal: 9.2µM*; KB-3-1 cytotox: 18µM*; KB-V1 MDR tox: inconclusive

Results for CN(C)C(=O)C1(c2ccccc2)CCN(S(=O)(=O)c2ccccc2)CC1 ?
HT1080 IDH1KD tx: -4%[9.24 µM]; MCF10A rereplic: 0%; SW480 rereplic: -7%; HT1080NT lethal: -4%; KB-3-1 cytotox: inconclusive; KB-V1 MDR tox: 21µM*

Results for CCOC(=O)c1ccc(NC(=O)Nc2ccc3c4c(cccc24)C(=O)N3CC)cc1 ?
HT1080 IDH1KD tx: -3%; MCF10A rereplic: 23µM*; SW480 rereplic: 7%; HT1080NT lethal: 24%; KB-3-1 cytotox: inactive; KB-V1 MDR tox: inactive

How did CCN(CC(=O)NCc1ccc(F)cc1)C(=O)/C=C/c1ccc(OC)cc1 do in these assays?
HT1080 IDH1KD tx: -11%; MCF10A rereplic: -17%; SW480 rereplic: 21%; HT1080NT lethal: 7%; KB-3-1 cytotox: inactive; KB-V1 MDR tox: inactive

What do the screens show for `CCCCN1CC(c2nc3ccccc3n2CCCCOc2cc(C)ccc2C)CC1=O` (centres undefined)?
KB-3-1 cytotox: inactive; KB-V1 MDR tox: inactive

How did O=C(Cn1ncn2c(cc3cc(F)ccc32)c1=O)NC1CCCCC1 do in these assays?
KB-3-1 cytotox: inactive; KB-V1 MDR tox: inactive

How did COc1ccc(-c2cc(C(F)(F)F)c(C#N)c(SCC(=O)Nc3ccccc3F)n2)cc1 do in these assays?
KB-3-1 cytotox: inactive; KB-V1 MDR tox: inconclusive

Results for CCc1ccc(NC(=O)Cn2cnc3sc(C)c(S(=O)(=O)N4CCN(c5ccccc5OC)CC4)c3c2=O)cc1 ?
KB-3-1 cytotox: inactive; KB-V1 MDR tox: inactive

How did COc1cccc(NC(=O)c2cc(-c3ccccn3)nc3ccccc23)c1 do in these assays?
HT1080 IDH1KD tx: -2%; MCF10A rereplic: 12%; SW480 rereplic: 0%; HT1080NT lethal: 2%; KB-3-1 cytotox: inconclusive; KB-V1 MDR tox: 1.8µM*

Results for Cc1ccc(NC(=O)c2cc3cc(OC(F)(F)F)ccc3[nH]2)cc1 ?
HT1080 IDH1KD tx: 14%; MCF10A rereplic: 0%; SW480 rereplic: -27%; HT1080NT lethal: 10%; KB-3-1 cytotox: inactive; KB-V1 MDR tox: inactive

How did O=C(OC[C@H]1O[C@@H](OC(=O)c2cc(O)c(O)c(OC(=O)c3cc(O)c(O)c(O)c3)c2)[C@H](OC(=O)c2cc(O)c(O)c(OC(=O)c3cc(O)c(O)c(O)c3)c2)[C@@H](OC(=O)c2cc(O)c(O)c(OC(=O)c3cc(O)c(O)c(O)c3)c2)[C@@H]1OC(=O)c1cc(O)c(O)c(OC(=O)c2cc(O)c(O)c(O)c2)c1)c1cc(O)c(O)c(OC(=O)c2cc(O)c(O)c(O)c2)c1 do in these assays?
HT1080 IDH1KD tx: inconclusive; HT1080NT lethal: 11µM*

Results for Cc1ccc(C)c(NC(=O)Cn2c(=O)n(-c3ccccc3C)c(=O)c3c2c2cc(C)ccc2n3C)c1 ?
KB-3-1 cytotox: inactive; KB-V1 MDR tox: inconclusive

Results for N#Cc1nc(-c2ccco2)oc1N1CCN(c2ccccc2)CC1 ?
HT1080 IDH1KD tx: 1%; MCF10A rereplic: 25%; SW480 rereplic: 0%; HT1080NT lethal: 5%; KB-3-1 cytotox: inactive; KB-V1 MDR tox: inactive

How did COc1ccc(-c2cc(-c3ccccc3)nc(NN)n2)cc1OC do in these assays?
HT1080 IDH1KD tx: inconclusive; MCF10A rereplic: -1%; SW480 rereplic: inconclusive; HT1080NT lethal: inconclusive; KB-3-1 cytotox: inactive; KB-V1 MDR tox: inactive

Results for Cc1ccccc1OCC(=O)NNC(=O)Nc1ccccc1 ?
HT1080 IDH1KD tx: -3%; MCF10A rereplic: -2%; SW480 rereplic: -2%; HT1080NT lethal: 6%; KB-3-1 cytotox: inactive; KB-V1 MDR tox: inactive
